RGS7-Gao reg = human RGS7-Galphao interaction regulation | binding response (% of control), % at 10 µM | hit rate 0.35% among 220,000 | Multiplexed bead flow cytometry, RGS7-Galphao binding; actives lie on both sides | P09471; in the data active = binding response below about 49% or above about 150%; inconclusive = no clear call, values can overlap the other calls; inactive = in between;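 also: fluorescent Galphao held in activated GDP-AlF4 state binding bead-coupled RGS7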
Target sequence (P09471 whole entry, looked up): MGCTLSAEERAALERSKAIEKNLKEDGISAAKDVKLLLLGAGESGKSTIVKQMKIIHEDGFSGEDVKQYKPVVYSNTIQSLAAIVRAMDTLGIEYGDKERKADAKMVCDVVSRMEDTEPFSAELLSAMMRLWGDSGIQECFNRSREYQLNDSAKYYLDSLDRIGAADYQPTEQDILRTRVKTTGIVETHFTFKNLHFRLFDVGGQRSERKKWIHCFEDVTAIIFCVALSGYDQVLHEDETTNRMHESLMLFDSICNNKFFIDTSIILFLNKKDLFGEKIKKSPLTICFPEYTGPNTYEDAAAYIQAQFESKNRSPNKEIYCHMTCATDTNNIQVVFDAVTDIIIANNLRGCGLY
Avidin bead fluor = avidin bead compound fluorescence profile. Avidin beads, compound fluorescence 488/530 nm, flow cytometry; active compounds read high. AID 1775. hit rate 0.38% among 220,000. fluorescence (KMESF) at 10 µM; in the data active = fluorescence above about 47
GSH fluor = GSH bead compound fluorescence profile; fluorescence (KMESF) at 10 µM; hit rate 0.25% among 190,000; GSH beads flow cytometry, compound fluorescence 488/530 nm; active compounds read high; in the data active = fluorescence above about 89;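 also: glutathione beads carrying GST-tagged Bcl family fusion proteins plus one bare bead set; values are compound well signal with DMSO vehicle wells as background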
RGS16-Gao HTS = modulates binding between human RGS16 and Galphao. bead-based flow cytometry RGS16-Galphao binding, fluorescence; actives lie on both sides. binding response (% of control), % at 10 µM. hit rate 0.38% among 220,000; call rule not given here;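 also: Galphao activated by GDP with aluminum fluoride before binding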
Target sequence (O15492 whole entry, looked up): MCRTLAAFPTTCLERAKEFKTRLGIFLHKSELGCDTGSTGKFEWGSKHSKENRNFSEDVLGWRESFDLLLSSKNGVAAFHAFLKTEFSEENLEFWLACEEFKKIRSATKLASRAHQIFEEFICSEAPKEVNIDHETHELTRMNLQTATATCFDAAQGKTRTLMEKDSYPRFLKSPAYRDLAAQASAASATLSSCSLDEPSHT
Target sequence (P09471 whole entry, looked up): as the sequence (P09471 whole entry, looked up) above
RGS4-Gao reg = human RGS4-Galphao interaction regulation | AID 1415 | binding response (% of control), % at 10 µM | hit rate 0.33% among 220,000 | Multiplexed bead flow cytometry, RGS4-Galphao binding; actives lie on both sides | P09471; in the data active = binding response below about 49% or above about 150%; inactive = in between;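 also: fluorescent Galphao activated with aluminum fluoride binding bead-coupled RGS4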
RGS8-Gao = human RGS8-Galphao interaction regulation; response (percent of control binding), % at 10 µM; multiplexed bead flow cytometry, RGS8-Galphao binding; actives lie on both sides; P09471; hit rate 0.34% among 220,000; in the data active = response below about 60% or above about 140%; inactive = in between;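 also: Galphao activated as the GDP aluminium fluoride complex binding bead-coupled RGS8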
The depositor's hits bear a star; u = inconclusive; x = no result shown. Rows were chosen to be rich in hits. Some 1.2% of all compounds tested hit in one or more screens of this group.

SMILES	RGS7-Gao reg	Avidin bead fluor	GSH fluor	RGS16-Gao HTS	RGS4-Gao reg	RGS8-Gao
O=C(CCC(=O)N1CCOCC1)c1ccc(F)cc1	95.2	5	11	99.0	100.1	99.2
COCCOc1ccc(C(F)(F)F)cc1NC(=O)c1ccc(C)cc1	145.8	59*	12	106.9	106.5	100.5
CCc1nc2c(sc3nc4c(cc32)COC(C)(C)C4)c(=O)n1Cc1ccco1	114.1	65*	18	97.2	104.1	92.8
CC(=O)Nc1cccc(NC(=O)CSc2nnnn2-c2ccc3c(c2)OCO3)c1	u	12	x	98.0	101.1	99.1
O=C(CN1CCN(Cc2ccc(Cl)cc2)C1=O)NCCCN1CCN(c2ccc(F)cc2)CC1	96.7	17	24	97.2	94.8	94.5
CCOC(=O)C1=C(c2ccccc2)O/C(=C(/C#N)C(F)(F)F)S1	136.4	59*	32	101.3	107.7	100.8
CC(NS(=O)(=O)c1ccc(OCC(=O)Nc2cccc([N+](=O)[O-])c2)cc1)c1ccccc1 (stereo unspecified)	94.6	9	11	54.0	98.8	85.1
COC(=O)C(Cc1cnc(Cl)s1)(C(=O)OC)c1ccc([N+](=O)[O-])cc1[N+](=O)[O-]	101.7	7	272*	116.7	99.2	104.0
Cc1ccc(-c2nc(-c3cccnc3)no2)cc1	145.5	56*	27	86.9	101.9	94.6
COc1ccc(NC(=O)CCN2CCN(S(=O)(=O)c3cc(Cl)ccc3Cl)CC2)cc1	114.0	60*	29	155.9	136.4	105.6
COc1ccc(-c2cc(-c3ccccc3)nc(SCC(=O)Nc3nccs3)c2C#N)cc1	112.8	56*	14	121.5	110.2	105.0
O=C(CSc1nnc(CNC(=O)c2ccco2)o1)Nc1ccccc1	119.6	59*	12	112.0	104.6	105.0
CC(CCc1ccco1)NC(=O)Nc1cccc(F)c1 (stereo unspecified)	107.3	10	52	108.4	105.8	103.4
N#Cc1c(-c2ccccc2)ccn(Cc2ccc(Cl)cc2)c1=O	110.8	49*	17	99.3	100.7	98.4
COc1ccc(C(O)c2coc3ccc(O)c(CN(C)C)c23)cc1 (stereo unspecified)	115.5	83*	16	92.3	102.9	99.5
CCCn1nc2cc(C(=O)NCCCCc3ccccc3)ccc2c1OCC	106.0	52*	13	107.9	104.9	101.0
CCCCSc1ncc(C(=O)OCC)c(N)n1	96.5	4	129*	100.8	100.9	101.9
COc1cc(C(=O)Nc2ccc(N(C)C)cc2)cc(OC)c1OC	98.0	7	6	97.7	99.1	99.8
CS(=O)(=O)N(Cc1ccccc1)c1ccc(C(=O)NCCSCc2ccco2)cc1	95.8	6	88*	103.0	91.8	100.4
O=C(Cc1ccccc1)N/N=C/c1ccc2cccc(O)c2n1	100.3	11	24	108.8	101.3	100.0
Cc1ccc2nc(-c3cc(N)cc(N)c3)oc2c1	80.5	29	18	87.5	84.5	92.9
CCCn1nc2cc(C(=O)NCCc3ccc(C)cc3)ccc2c1OCC	107.4	63*	12	113.9	110.3	104.2
CC(=O)NNC(=S)NCCc1ccccc1	135.0	96*	12	110.2	106.0	101.0
COc1ccc(/C=N/n2c(C)cc(C)c(C(N)=O)c2=O)cc1	91.8	7	255*	98.8	93.3	95.2
Cc1ccc(C(=O)CSc2ccccn2)cc1	147.1	65*	16	121.5	104.2	106.4
SMILES	RGS7-Gao reg	Avidin bead fluor	GSH fluor	RGS16-Gao HTS	RGS4-Gao reg	RGS8-Gao
Cn1c(=NC(=O)c2ccccc2[N+](=O)[O-])sc2cccc(F)c21	u	5	x	106.7	107.8	106.2
N#C[C@H]1[C@H](c2ccccc2)[C@](C#N)(C(=O)c2ccccc2)[C@@H]2C=Cc3ccccc3N21	99.2	14	17	98.6	98.3	98.9
O=C(CN1CCCN(Cc2ccc(F)cc2Cl)C1=O)NC1CCCC1	105.6	18	11	102.0	103.1	103.3
CCOc1ccc(N2C(=O)/C(=C/c3cccs3)N(C)C2=S)cc1	104.9	2	5	104.3	100.0	102.3
Cc1ccc(C)c2[nH]c(=O)c(C(c3nnnn3Cc3ccccc3)N3CCc4ccccc4C3)cc12 (stereo unspecified)	101.9	8	266*	102.0	102.5	101.9
CCOC(=O)COc1c(Br)cc(/C=C2\SC(=O)N(CC(=O)N3CCCC3)C2=O)cc1OC	122.3	80*	44	103.1	103.2	101.0
Cc1ccc(-n2c3c(c(=O)[nH]c2=O)C(NS(=O)(=O)c2ccc(C)cc2)(C(F)(F)F)C(=O)N3)cc1 (stereo unspecified)	101.3	17	15	102.7	100.0	101.8
Cc1cc2ncn(/N=C/c3ccc([N+](=O)[O-])o3)c2cc1C	104.9	19	22	109.1	105.4	102.8
CCOc1ccc(C(=O)Nc2nnn(CC)n2)cc1	93.2	7	16	92.3	94.1	97.7
CC(=O)Nc1ccc(OCC(O)Cn2nc(C)c(C(C)=O)c2C)cc1 (stereo unspecified)	148.7	73*	24	102.9	107.8	97.9
O=C(Nc1ccc2oc(=O)ccc2c1)c1ccc(-c2cccc([N+](=O)[O-])c2)o1	u	65*	x	97.2	98.2	101.7
COc1ccc2c(CC(=O)OCC(=O)c3ccccc3OC)coc2c1	98.8	9	12	99.2	98.6	102.3
Cc1nn(-c2cc(N3CCCC3)ccc2[N+](=O)[O-])c(=O)c2ccccc12	100.6	7	33	85.8	95.2	96.3
Cc1cc(Nc2ncc(Cl)cc2Cl)n(-c2ccccn2)n1	100.2	7	268*	118.3	102.2	106.6
O=C1CCc2cc(S(=O)(=O)NC(Cc3ccccc3)C(=O)NCCC3=CCCCC3)ccc2N1 (stereo unspecified)	143.2	54*	20	101.9	105.8	97.0
C=CCn1c(=O)[nH]c2cc(C(=O)N3CC=C(c4ccccc4)CC3)ccc2c1=O	u	12	16	98.0	101.5	98.5
CC1(c2ccccc2)NC(=O)N(CC#N)C1=O (stereo unspecified)	101.4	13	12	100.8	98.0	100.2
CCc1nccn1S(=O)(=O)c1cc(Br)ccc1OC	101.2	32	23	101.2	101.8	99.0
Fc1ccc(COc2cccc(CNCc3ccncc3)c2)cc1	99.1	8	16	100.9	99.1	101.3
Cc1cccc(C)c1N1CCc2cn[nH]c21	102.0	48*	12	100.0	102.5	95.7
Cc1ccccc1N1CCN(S(=O)(=O)c2ccccc2)CC1	104.5	12	98*	105.8	107.2	106.3
CCC1CCC(C(=O)NNC(=O)c2cc(-c3ccco3)[nH]n2)CC1 (stereo unspecified)	u	10	12	99.9	100.5	98.5
CC1=CCC(C(=O)O)C(C(=O)Nc2nc3ccc(S(C)(=O)=O)cc3s2)C1 (stereo unspecified)	100.5	7	92*	99.9	100.1	100.5
